Screens from PubChem BioAssay.
sEH inhibitor: soluble epoxide hydrolase inhibitors, primary screen, biochemical, human sEH; inhibition, % at 2 µM; 0.34% of 91,000 active; recombinant human sEH enzymatic activity assay; Bifunctional epoxide hydrolase 2 (Homo sapiens), P34913; in the data active = inhibition above about 80%
Target sequence (P34913 whole entry, looked up): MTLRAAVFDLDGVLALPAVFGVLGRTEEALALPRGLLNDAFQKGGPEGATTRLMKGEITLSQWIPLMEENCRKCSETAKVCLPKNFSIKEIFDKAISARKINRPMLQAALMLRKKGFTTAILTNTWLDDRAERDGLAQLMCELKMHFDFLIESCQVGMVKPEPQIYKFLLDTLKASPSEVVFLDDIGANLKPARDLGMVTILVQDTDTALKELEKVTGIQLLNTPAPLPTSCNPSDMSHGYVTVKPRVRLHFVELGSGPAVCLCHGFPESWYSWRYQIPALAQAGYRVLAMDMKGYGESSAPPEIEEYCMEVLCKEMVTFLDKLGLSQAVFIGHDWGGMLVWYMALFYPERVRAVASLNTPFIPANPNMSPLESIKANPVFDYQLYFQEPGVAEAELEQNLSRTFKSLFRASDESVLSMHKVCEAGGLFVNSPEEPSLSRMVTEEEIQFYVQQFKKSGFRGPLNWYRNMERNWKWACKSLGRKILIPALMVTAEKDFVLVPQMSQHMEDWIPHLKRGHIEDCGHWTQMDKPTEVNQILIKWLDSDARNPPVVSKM
Phagocytosis inh: inhibitors of macrophage phagocytosis, primary screen, imaging, J774A.1 cells, IgG beads; inhibition, % at 5 µM; 0.07% of 110,000 active; AID 1029, 2008; J774A.1 macrophage IgG-bead phagocytosis;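 active = inhibition above the mean of the plate negative controls plus 5 SD, cut at about 13% in these data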;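 note: phagocytic index as fraction of beads internalized from green versus red external bead signal; plate controls were DMSO negative control for no effect and cytochalasin-D positive control for full effect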
E-sel TNF inh: E-selectin induction blockers in HUVEC – imaging, immunofluorescence, high content, primary screen. HUVEC TNFa-induced E-selectin immunofluorescence. inhibition, % at 2 µM. 0.71% of 120,000 active;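 active = inhibition above the batch mean plus 3 SD, and confirmed as a hit on visual image review, cut at about 43% in these data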;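 note: 0% = TNF-stimulated DMSO wells and 100% = unstimulated control wells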
F-actin modifier: modifiers of F-actin cytoskeleton organization, primary screen, imaging, HUVEC, phalloidin staining, high-content imaging; AID 836, 2007; 0.18% of 91,000 active; inhibition, % at 2 µM; HUVEC TNFa F-actin phalloidin imaging;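 active = inhibition above the batch mean plus 3 SD and confirmed as a hit by visual image inspection, cut at about 30% in these data, passing the limit was not always enough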
SDO1 yeast rescue: growth rescue of sdo1-depleted yeast, primary screen, S. cerevisiae, bone marrow failure model. S. cerevisiae sdo1-depleted JHY4D growth rescue, OD600 30 h; active compounds read high; pdr5 snq2 efflux-pump mutant strain. z-score at 10 µM. 0.21% of 140,000 active;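 active = z-score above 3 at both the 24 hr and the 30 hr optical density reads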;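 note: z-score against mean and SD of all compound wells on the same plate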
sEH activator: soluble epoxide hydrolase activators, primary screen, biochemical, human sEH. Bifunctional epoxide hydrolase 2 (Homo sapiens), P34913. purified human sEH enzymatic activity, activator screen. activation, % at 2 µM. 0.04% of 91,000 active; in the data active = activation above about 37%
Numbers without * were called inactive; nt = not tested or not shown; [ ] = dose if it differs, or a comment. Only some compounds are listed: those with a hit (about 0.96% of all), similar ones and a draw of the others.

SMILES | sEH inhibitor | Phagocytosis inh | E-sel TNF inh | F-actin modifier | SDO1 yeast rescue | sEH activator
CC(=O)N1N=C(c2ccco2)CC1c1cccs1 (stereo unspecified) | 3.2 | 2.4 | 29.2 | 27.6 | 0.58 | -2.1
COc1cc(S(=O)(=O)NC2CCCCC2C)ccc1Cl (stereo unspecified) | 3.6 | -0.5 | 50.6* | 1.0 | -1.45 | -2.4
CCN1C(=O)/C(=C/C=C2/Sc3ccc4ccccc4c3N2CCO)SC1=S | nt | 122.8*[fluoresces] | nt | nt | 0.38 | nt
O=C(NCCC1=CCCCC1)C1CCN(c2nc3ccccc3o2)CC1 | 84.8* | -0.2 | 5.7 | -13.7 | -0.75 | -85.2
COc1ccc(/C=C/C(=O)OCC(=O)NCc2ccco2)cc1OC | nt | 0.4 | nt | nt | 0.48 | nt
CS(=O)(=O)N(CC(=O)Nc1ccccc1C(=O)NCc1ccccc1)c1ccc2c(c1)OCCO2 | 27.8 | 1.6 | nt | 2.2 | -0.08 | -27.1
CCn1c(SCC(=O)Nc2ccccc2OC)nnc1-c1cnccn1 | -4.5 | -1.7 | 62.0* | 33.1 | 0.18 | 3.1
CCSc1ccc(C(=O)Nc2ccc(Br)cn2)cc1[N+](=O)[O-] | nt | nt | -4.1 | nt | nt | nt
CCOc1ccc(C(=O)NCC(c2cccs2)N(C)C)cc1OCC (stereo unspecified) | nt | -9.2 | nt | nt | 0.83 | nt
Cc1cc(NC(=O)CSc2nnc(Cc3ccccc3)n2C)no1 | -3.8 | nt | 44.0* | 19.3 | 1.33 | 3.1
CCn1ccnc1C(O)c1cccc(OC)c1 (stereo unspecified) | -3.6 | -0.6 | -3.4 | 63.6* | 1.21 | 4.4
C#CCN1C(=O)C(O)(CC(=O)c2cccc(OC)c2)c2ccccc21 (stereo unspecified) | 0.9 | 1.5 | 85.2* | -18.5 | 0.98 | -2.9
Cc1ccc(O)c(NC(=S)NC(=O)c2ccc(-c3ccc(Cl)cc3)o2)c1 | 9.8 | nt | 55.5* | 9.4 | nt | -9.0
CSc1cccc(NC(=O)Nc2ccc(Cl)cc2)c1 | 82.3* | -1.0 | -13.9 | -10.6 | 0.73 | -82.5
O=C(c1ccco1)N1CCC(c2ccccc2)C1 (stereo unspecified) | nt | -0.9 | nt | -4.7 | -0.28 | nt
COc1ccc(N2C(=O)CCC(C(=O)NCCN3CCOCC3)C2c2ccc(OC)c(OC)c2)cc1 (stereo unspecified) | nt | 43.8* | 11.5 | nt | -0.05 | nt
CC(=O)Nc1ccc(S(=O)(=O)NC(CC(=O)NCCc2ccccc2)C(C)C)cc1 (stereo unspecified) | 13.9 | -0.8 | 0.1 | -2.1 | 0.33 | -11.3
CCOC(=O)c1cccc(NC(=O)CSc2nnc(-c3ccoc3C)n2CCOC)c1 | -13.5 | -0.8 | 100.0* | -73.4 | 0.21 | 15.8
CCC(C)(C)n1nnnc1C(c1ccc(OC)c(OC)c1)N1CCN(c2ccccc2)CC1 (stereo unspecified) | 4.5 | 2.2 | 83.3* | -1.4 | -0.14 | -3.3
CN(C(=S)Nc1ccccc1)c1ccccc1 | nt | -1.6 | 0.8 | nt | 0.23 | nt
Cc1ccc(C)n1NC(=O)c1cccs1 | 3.6 | -0.7 | 99.9* | -47.3 | 0.48 | -4.3
CN1CCCC(C#CC(O)(c2ccccc2)c2ccccc2)C1 (stereo unspecified) | nt | nt | -15.8 | nt | nt | nt
N#CC1=C2SCC(O)(c3ccccc3)N2C(=O)CC1c1cccs1 (stereo unspecified) | nt | nt | nt | 35.0* | -0.31 | nt
CCOC(=O)c1nnn(-c2ccc(OC)cc2)c1N | 16.6 | nt | -5.9 | 5.6 | 0.64 | -17.6
COc1ccc(N2C(=O)CCC(C(=O)O)C2c2ccc(OC)c(OC)c2)cc1 (stereo unspecified) | -1.2 | -0.8 | -7.9 | -15.6 | 0.53 | -0.6
SMILES | sEH inhibitor | Phagocytosis inh | E-sel TNF inh | F-actin modifier | SDO1 yeast rescue | sEH activator
Cc1ccnc(N2C(=O)C3C4CC(C(Br)C4Br)C3C2=O)c1 (stereo unspecified) | -6.8 | nt | 53.7* | 16.1 | 1.56 | 10.4
CCc1cccc(CC)c1NC(=O)COC(=O)CCc1cc(OC)c(OC)c(OC)c1 | nt | -10.6 | 24.6 | nt | 0.54 | nt
Cc1nc(=O)c(-c2ccccc2)c(C)n1-c1ccc(C(=O)O)cc1 | 2.6 | -0.3 | nt | 21.2 | 1.91 | -4.9
N#Cc1ccccc1CSc1ccc(-c2nc3ccccc3[nH]2)cn1 | 37.5 | 0.7 | -12.6 | -28.4 | -1.87 | -37.7
Cc1cc(NC(=O)CSc2nc(-c3cccnc3)ccc2C#N)no1 | nt | 0.3 | -2.0 | 2.2 | 1.24 | nt
COc1ccc(C(=O)/C=C/c2ccc(F)cc2)c(OC(=O)c2ccc([N+](=O)[O-])cc2)c1 | -9.4 | -0.3 | 70.4* | -1.5 | -1.67 | 12.5
Nc1ccc(Nc2ccncc2[N+](=O)[O-])cc1 | -2.7 | 2.1 | -26.7 | 7.8 | 0.59 | 0.9
COC(=O)c1cc2ccsc2n1Cc1nc(-c2cccc(Cl)c2)oc1C | -16.9 | 0.2 | 82.1* | 3.7 | -1.81 | 15.1
Cc1cccc(NC(=S)N(C)C2(c3ccccc3Cl)CCCCC2=O)c1 (stereo unspecified) | -3.1 | 33.0*[artifact] | 7.5 | -6.0 | -0.75 | 5.9
O=C1c2cccc(OCC(=O)N3CCCc4ccccc43)c2CCN1Cc1ccc(Br)cc1 | nt | -7.0 | 81.1* | nt | -0.61 | nt
CN1c2ccccc2C2(C)CCCC3=Cc4cccc([N+](=O)[O-])c4OC312 (stereo unspecified) | nt | -10.7 | 69.2* | nt | -0.65 | nt
CCOc1cc(C(=O)NCCCn2ccnc2)cc(OCC)c1OCC | nt | nt | 88.3* | nt | 2.27 | nt
CCOc1ccc(NC(=O)NCCCSC2CCCCC2)cc1 | 85.3* | 0.6 | 6.4 | -10.8 | -0.32 | -85.5
Brc1ccc(C2=CC(c3cccs3)n3ncnc3N2)cc1 (stereo unspecified) | -4.5 | nt | 99.9* | -1.0 | -0.61 | 8.4
CC(C)n1c(C(O)c2ccc3c(c2)OCO3)nc2ccccc21 (stereo unspecified) | nt | -0.8 | -12.8 | nt | -0.39 | nt
O=C(O)c1sc2cc(C(F)(F)F)cnc2c1-c1ccccc1 | -5.8 | nt | 14.3 | -15.3 | 0.76 | 7.7
C=CCc1ccccc1OCC(O)CN(C(C)C)C(C)C (stereo unspecified) | -5.5 | -1.1 | -2.3 | -3.8 | -0.22 | 4.9
Cc1ccc2cc(C#N)c(N3CCCN(C(=O)C4CCCO4)CC3)nc2c1C (stereo unspecified) | nt | -0.8 | 5.6 | nt | -1.47 | nt
Cc1csc(NC(=O)CCN2C(=O)c3ccccc3S2(=O)=O)n1 | 2.3 | 0.8 | 4.6 | -4.6 | -0.08 | 0.4
CCOC(=O)C1C(=O)C=C(c2ccc(Br)cc2)CC1c1ccco1 (stereo unspecified) | -11.9 | nt | -15.6 | 7.7 | -0.89 | 16.0
Cc1oc(-c2ccccc2F)nc1CN1CCC(C(=O)NCCC2=CCCCC2)CC1 | 89.3* | 3.8 | -15.2 | -14.4 | 0.71 | -89.3
CCCS(=O)(=O)c1c(S(=O)(=O)CCC)c2cnccn2c1C(=O)c1ccc(Cl)cc1 | -24.2 | 1.6 | 27.2 | 0.0 | 14.9* | 21.0
CCCOc1ccc(C(=O)NCC(c2cccs2)N(C)C)cc1 (stereo unspecified) | nt | -0.6 | 94.0* | nt | 1.16 | nt
CCOC(=O)C1CCCN(c2ncnc3c2cnn3-c2ccc(OC)cc2)C1 (stereo unspecified) | -1.3 | -1.4 | nt | -19.1 | 0.35 | 2.8
CCC(C)Nc1nc(OCC(F)(F)F)nc(OCC(F)(F)F)n1 (stereo unspecified) | -10.1 | -2.2 | nt | -32.2 | 0.46 | 9.2
CCn1c(NC(=O)Nc2cccc(C)c2C)cc2sccc21 | nt | -0.2 | 15.9 | -5.1 | 0.94 | nt
COC(=O)C1CCN(C(=O)CSc2ccccc2)CC1 | nt | -2.4 | nt | nt | -0.65 | nt
O=C(Nc1nncs1)c1cccnc1Cl | nt | -5.7 | 3.6 | nt | 0.33 | nt
NS(=O)(=O)c1cc2c(cc1Cl)NC(C1C[C@H]3C=C[C@@H]1C3)NS2(=O)=O (stereo partly specified) | nt | nt | nt | nt | 0.11 | nt
